Most compounds without a hit are left out; they make up all but 7.9% or so of the library.
SW480 rereplic = inducers of DNA re-replication in SW480 colon cancer cells. SW480 DNA re-replication, Hoechst DNA content imaging, 48 h. Potency, µM (highest dose often 46.1 µM), inactives show top-dose re-replication activation, most hits filed as activators. 340,000 compounds, 1.8% hits. AID 624297; note: % of control where 0% means no effect; nearly all actives have a fitted effect of over 55% in size
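Quantitative HTS format with DMSO vehicle controls; 48 hr drug incubation at 37 C, then 40 min Hoechst staining and scanning imager measurement at 405 nm excitation.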
MCF10A rerep = inducers of DNA re-replication in MCF 10A breast cells | Potency, µM (doses to about 46.1 µM), without a hit: top-dose activity, positive = re-replication, usual class: activators | 350,000 compounds, 2.9% hits | MCF 10A DNA re-replication, Hoechst nuclear intensity, 48 h | AID 624296; note: % of control where 0% means no effect; nearly all actives have a fitted effect of over 50% in size
KB-V1 cytotox = KB-V1 MDR subline cytotoxicity; Potency, µM (highest dose often 46.1 µM), usual class: cytotoxic; KB-V1 MDR cells viability, CellTiter-Glo, 72 h; AID 1347076; 400,000 compounds, 3.4% hits; note: % is set by controls: 0 for no effect and ±100 for the full control effect; nearly all actives have a fitted effect of over 60% in size
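KB-V1, DMEM (no phenol red) + 10% FBS; cpd pin-transferred, titration series; 72 h, 37 degrees C; CellTiter-Glo, luminescence. Data normalized, curve-fit.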
KB-3-1 tox = kills parental KB-3-1 adenocarcinoma cells. KB-3-1 viability, CellTiter-Glo ATP luminescence, 72 h. 400,000 compounds, 1.4% hits. AID 1347075. Potency, µM (doses to about 46.1 µM), hits mostly cytotoxic; note: % is set by controls: 0 for no effect and ±100 for the full control effect; nearly all actives have a fitted effect of over 60% in size
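Using CellTiter-Glo luminescence, growth of non-resistant KB-3-1 adenocarcinoma cells is assessed 72 h after pin-tool compound addition at 37 °C. Normalized responses across the concentration series yield fitted curves.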
HT1080 IDH1KD tx = HT-1080 IDH1 knockdown cell toxicity (counter line). HT-1080 IDH1 knockdown viability, ATP luminescence, 48 h. Potency, µM (top dose mostly 46.1 µM), for inactives: top-dose activity, negative = toxicity, most hits filed as cytotoxic. AID 686971. 360,000 compounds, 2% hits;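 note: 0% = DMSO wells and -100% = cell-free medium wells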
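Viability of IDH1-knockdown HT-1080 fibrosarcoma cells was assessed by CellTiter-Glo after 48 h at 37 °C with titrated compound; concentration-effect curves were classified by fit quality and response size.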
HT1080-NT tox = kills 2HG-producing HT-1080-NT fibrosarcoma cells | 360,000 compounds, 1.6% hits | AID 686970 | HT-1080-NT fibrosarcoma viability, CellTiter-Glo ATP luminescence, 48 h | Potency, µM (highest dose often 46.1 µM), inactives show top-dose activity, negative = less viability, most hits filed as cytotoxic;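 note: NT is the 2HG producing partner of a matched IDH1 knockdown line; 0% = DMSO-treated cells and -100% = media-only wells without cells; nearly all actives have a fitted effect of over 55% in size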
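Viability by CellTiter-Glo luminescence after 48 h compound exposure at 37C of HT-1080-NT cells (750/well, RPMI, 5% FBS). % activity scaled between DMSO wells and medium-only wells, then curve-fitted and categorized by curve class.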
* = called active by the depositor; i = inactive; ? = inconclusive; / = no result given. Calls come from the whole dose curve; as a rule, active = well fitted curve in the direction sought with a large enough effect; inconclusive = small, poorly fitted or top-dose-only effect, or another doubt; inactive = no such curve, though single readings can be large; an effect the other way counts as inactive or inconclusive. Potency is the fitted concentration of half-maximal effect.

SMILES	SW480 rereplic	MCF10A rerep	KB-V1 cytotox	KB-3-1 tox	HT1080 IDH1KD tx	HT1080-NT tox
Cc1cc(SCC(=O)N/N=C/c2ccc(O)cc2O)c(C)cc1Br	?	13%	10µM*	?	?	-28%
CCOC(=O)c1sc(NC(=O)c2ccc(S(=O)(=O)N3CCOCC3)cc2)nc1-c1ccccc1	18µM*	6%	i	i	-10%	-14%
CCn1c(=O)cc(OCC(=O)Nc2ccc(C)cn2)c2ccccc21	12%	21µM*	?	i	7%	0%
CCOC(=O)C1C(=O)OC(C)(C)C1C(C)C(=O)c1ccc(C)cc1 (stereo not given)	-5%	3%	15µM*	i	-3%	6%
O=C(Nc1cccc(C(=O)N2CCCc3ccccc32)c1)c1ccccc1	?	15µM*	21µM*	?	23µM*	?
Fc1ccccc1-n1c(-c2ccc3ccccc3n2)n[nH]c1=S	?	3%	i	i	-4%	-3%
O=C1C2C3C=CC(C3=C(c3ccccc3)c3ccccc3)C2C(=O)N1Cc1ccccc1 (stereo not given)	?	?	23µM*	?	?	-14%
CC(=O)Nc1ccc(S(=O)(=O)NNc2ccc([N+](=O)[O-])cc2)cc1	-4%	?	i	?	16µM*	?
Cc1cc(N/N=C/c2cccc([N+](=O)[O-])c2)nc(-n2nc(C)cc2C)n1	3.7µM*	?	?	?	15%	0%
CCOC(=O)N1CCN(C(=O)C2CCN(S(=O)(=O)c3ccc(C)cc3)CC2)CC1	-13%	4%	i	i	1%	3%
COc1cc(CNc2nc3ccccc3n2Cc2ccccc2)ccc1O	/	/	i	i	-9%	-1%
Cn1c(=O)c2[nH]c(C=Cc3ccc4c(c3)OCO4)nc2n(C)c1=O	-5%	0%	i	i	21%	12%
NC(=O)c1ccnc2c(O)cccc12	0%	4%	i	i	/	/
CCCCSc1nnc(CNC(=O)C23CC4CC(CC(C4)C2)C3)n1Cc1ccccc1	13%	?	2.6µM*	?	-3%	-8%
CCOC(=O)c1ccc(CSC(=N)N)o1	21µM*	?	i	?	?	?
COc1ccc(C2C(C(=O)Nc3cccc(OC)c3)c3ccccc3C(=O)N2C)cc1 (stereo not given)	-11%	5%	?	i	3%	-3%
O=S(=O)(c1ccccc1)c1nc(-c2ccccc2Cl)oc1NCCCN1CCOCC1	?	?	i	i	-33%	-16%
CCOc1ccccc1NC(=O)CSC1=C(C#N)C(c2ccco2)C(C(=O)Nc2nc3ccccc3s2)=C(C)N1 (stereo not given)	3.7µM*	?	i	i	0%	-5%
CCCCCn1c(=N)n(CC(O)COc2cccc(C)c2)c2ccccc21 (stereo not given)	/	/	?	i	/	/
CCC1CCCCN1C(=S)NC(=O)c1cccc([N+](=O)[O-])c1 (stereo not given)	3%	10%	?	i	-20%	-22%
O=C(NC1CCCC1)C(c1ccsc1)N(C(=O)Cc1cccs1)c1cccc(F)c1 (stereo not given)	2%	23%	i	i	-3%	12%
Cc1cccc([N+](=O)[O-])c1C(=O)O	-11%	-6%	i	i	-2%	-18%
O=C(NCc1ccco1)C1CCN(C(=O)c2cc3sccc3n2Cc2ccc(Cl)cc2)CC1	?	21µM*	?	?	/	/
CC(C)(C)c1cc(Cl)c(O)c(NC(=S)NC(=O)c2cccnc2)c1	-16%	15µM*	?	i	?	-23%
CCn1c(O)c(N=NC(=O)c2cccs2)c2ccccc21	-1%	13%	9.2µM*	?	10%	14%
CC(=O)c1cccc(NC(=O)Nc2ccc3c(c2)CCC3)c1	-2%	7%	?	i	0%	-9%
CCOC(=O)C1=C(C)NC(=O)NC1/C(C)=C/c1ccccc1 (stereo not given)	-2%	10%	21µM*	i	?	-15%
